Drawing on PubChem BioAssay AID1875 (Broad Institute, 2009), this text covers activity score for 25 compounds.

The whole screen tested about 300,000 compounds, of which about 65 (0.02%) were called active.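 The calls were made as follows: active = lowest replicate activity score at least 50, where 100 means six control SD above control mean; inconclusive = lowest score under 50 but half or more replicates reach 50; inactive = the rest.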 The full list was thinned out, with actives kept by preference.

This experiment is described as follows: polyadenylation inhibitors in yeast reporter cells, primary screen, luminescence, S. cerevisiae (AID 1875).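 Also: yeast exposed to compound for 9 h at 30 °C; higher score means more reporter readthrough which indicates perturbed polyadenylation.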 To be noted: S. cerevisiae SKY197-pL101 polyadenylation reporter, beta-gal luminescence; at 12 µM; hits give high values; efflux-impaired pdr1/pdr3 knockout yeast; score 100 = 6 SD above DMSO.
Turning to `CC(=O)Nc1ccc(NC(=O)CS(=O)(=O)c2cn(CC(=O)N3CCCCC3)c3ccccc23)cc1`, the activity score was 4.41% (inactive). Next, `O=C(Nc1ccccc1N1CCOCC1)c1ccc(OCc2cscn2)cc1`: 3% (inactive); `CN1CCN(C(=O)C(=O)c2cn(CC(=O)N3CCCC3)c3ccccc23)CC1`: 17% (inactive). For `COc1cccc2cc(C(C)N(CCCN3CCOCC3)C(=O)Nc3ccc(Cl)cc3)oc12` (stereo not given), the activity score is -8.58% (inactive). In the case of `O=C(NCc1ccccc1)C1=C[C@@H](c2ccc(C(F)(F)F)cc2)C[C@@H](OCc2ccc(CO)cc2)O1` it was 4.63% (inactive); in that of `Cc1ccc(NN=Nc2nc3c([nH]2)c(=O)n(C)c(=O)n3C)cc1`, 15.9% (inactive).

Turning to `O=C(NC(=S)Nc1cccc2c(O)cccc12)c1cccc(Br)c1`, the activity score was -27% (inactive). On to `COc1ccc2c(c1)N(C)/C(=C1/SC(=S)N(NC(C)=O)C1=O)S2`, for which the activity score is -0.22% (inactive). Next, `CC(C)(C)N(Cc1ccccc1)C(=O)COC(=O)CCc1c[nH]c2ccccc12`: 9.29% (inactive). Next, `O=C(c1ccncc1)N1CCN(S(=O)(=O)c2cc(C(F)(F)F)cc(C(F)(F)F)c2)CC1`: 9.96% (inactive); `CN(C)Cc1ccccc1C1(O)c2ccccc2CSc2ccccc21` (stereo not given): -2.69% (inactive). As for `O=C1N(Cc2ccc3c(c2)OCO3)c2ccccc2C1(O)c1c[nH]c2ccccc12` (stereo not given), the activity score is -1.62% (inactive). Take `COc1ccc(CCN(C)C(=O)C23CC4CC(CC(Cl)(C4)C2)C3)cc1OC`: the activity score was 5.22% (inactive). Next, `O=C1OCC2=C1C(c1ccccc1)CC(=O)N2c1cccc(F)c1` (stereo not given): 19.6% (inactive); `N#Cc1ccc(S(=O)(=O)NCC(=O)OCC(=O)NCCc2ccccc2)cc1`: 3.63% (inactive); `CC1C(=O)NC(=O)C1c1ccccc1` (stereo not given): -10.6% (inactive). In the case of `Cc1ccc(C)c(N2CCN(C(=O)CCCCCn3c(=S)[nH]c4ccc(N5CCOCC5)cc4c3=O)CC2)c1` it was 13.3% (inactive). Turning to `COc1ccc(N2CCN(CCNC(=O)c3nnc(Cc4c(F)cccc4Cl)o3)CC2)cc1`, the activity score is -12.7% (inactive). Next, `COc1ccc(-c2nn(-c3ccccc3)cc2CN2CCCO2)c(F)c1`: 0.939% (inactive); `Nc1c(C(=O)c2cccs2)sc2nsc(SCCN3CCCCC3)c12`: -10.6% (inactive). For the compound `O=C1C2C3C=CC(C3)C2C(=O)N1c1ccc(S(=O)(=O)Nc2nccs2)cc1` (stereo not given), the activity score was -1.69% (inactive).

As for `COc1ccc(N2CCN(CCNC(=O)Nc3cc(Cl)ccc3Cl)CC2)cc1`, the activity score was -1.83% (inactive).

With `Cc1ccc(NC(=O)c2cc3ccccc3o2)cc1`, the activity score was -13.9% (inactive). As to `COc1cccc(CNS(=O)(=O)c2cc3c(cc2C)n(C)c(=O)c(=O)n3C)c1`, the activity score is -4.51% (inactive). In the case of `Cc1ccc(NS(=O)(=O)c2ccc(C(C)(C)C)cc2)cn1` it was -9.91% (inactive).
